In PMC7862700, “An all-to-all approach to the identification of sequence-specific readers for epigenetic DNA modifications on cytosine”:

What was measured:
Assay in all cases: DAPPL (digital affinity profiling via proximity ligation, sequencing); 10 mM Tris-HCl pH 7.5, 50 mM NaCl, 1 mM DTT, 4% glycerol, room temperature, 30 min; GST-TFs on glutathione beads, 16-mer random dsDNA library, 0.1% formaldehyde crosslink after washing; high values mean tight binding
Details in all cases: protein: recombinant; tags: N-terminal GST; dsDNA, one strand shown
FLI1 = target: T1, FLI1 (Homo sapiens, UniProt Q01543 1-452)
T1 sequence: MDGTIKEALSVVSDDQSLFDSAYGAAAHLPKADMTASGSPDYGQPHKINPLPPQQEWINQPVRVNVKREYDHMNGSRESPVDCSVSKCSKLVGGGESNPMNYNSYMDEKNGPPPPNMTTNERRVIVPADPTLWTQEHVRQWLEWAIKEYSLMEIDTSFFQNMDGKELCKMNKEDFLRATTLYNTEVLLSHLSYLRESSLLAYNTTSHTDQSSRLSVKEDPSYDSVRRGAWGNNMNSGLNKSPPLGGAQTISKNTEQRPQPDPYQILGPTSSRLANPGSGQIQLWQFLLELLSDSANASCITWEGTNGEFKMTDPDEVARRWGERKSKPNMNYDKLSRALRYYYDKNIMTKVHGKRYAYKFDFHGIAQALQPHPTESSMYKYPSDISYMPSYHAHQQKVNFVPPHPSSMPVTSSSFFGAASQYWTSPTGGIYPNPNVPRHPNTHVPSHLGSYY
In short: (§1)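 Pools of DNA-barcoded human transcription factors, expressed in yeast as GST fusions on glutathione beads and combined with a tag-only sample, were incubated with 200 nmole of a 16-mer random double-stranded DNA library. Incubation took 30 min at room temperature in Tris/NaCl/DTT/glycerol buffer and was followed by washing, 0.1% formaldehyde crosslinking, proximity ligation (BsaI/T4 ligase, 1 h, 37 °C), PCR amplification and sequencing on an Illumina NextSeq500. Binding signal is the ratio of a hexamer's read frequency for a factor to its frequency for the tag-only sample.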

ELK1 = target: T2, ELK1 (Homo sapiens, UniProt P19419 1-428)
T2 sequence: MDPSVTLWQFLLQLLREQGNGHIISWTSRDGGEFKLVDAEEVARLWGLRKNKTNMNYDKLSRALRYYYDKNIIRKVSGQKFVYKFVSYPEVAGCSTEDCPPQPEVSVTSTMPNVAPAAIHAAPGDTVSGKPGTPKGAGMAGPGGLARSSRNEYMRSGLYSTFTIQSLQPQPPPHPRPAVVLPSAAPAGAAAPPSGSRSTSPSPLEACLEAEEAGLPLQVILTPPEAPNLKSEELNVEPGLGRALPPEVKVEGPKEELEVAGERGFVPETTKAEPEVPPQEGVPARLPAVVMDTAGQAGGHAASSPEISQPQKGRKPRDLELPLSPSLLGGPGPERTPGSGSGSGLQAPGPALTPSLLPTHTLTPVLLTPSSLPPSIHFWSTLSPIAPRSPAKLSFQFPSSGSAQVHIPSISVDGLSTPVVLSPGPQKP
In short: as §1

GABPA = target: T3, GABPA (Homo sapiens, UniProt Q06546 1-454)
T3 sequence: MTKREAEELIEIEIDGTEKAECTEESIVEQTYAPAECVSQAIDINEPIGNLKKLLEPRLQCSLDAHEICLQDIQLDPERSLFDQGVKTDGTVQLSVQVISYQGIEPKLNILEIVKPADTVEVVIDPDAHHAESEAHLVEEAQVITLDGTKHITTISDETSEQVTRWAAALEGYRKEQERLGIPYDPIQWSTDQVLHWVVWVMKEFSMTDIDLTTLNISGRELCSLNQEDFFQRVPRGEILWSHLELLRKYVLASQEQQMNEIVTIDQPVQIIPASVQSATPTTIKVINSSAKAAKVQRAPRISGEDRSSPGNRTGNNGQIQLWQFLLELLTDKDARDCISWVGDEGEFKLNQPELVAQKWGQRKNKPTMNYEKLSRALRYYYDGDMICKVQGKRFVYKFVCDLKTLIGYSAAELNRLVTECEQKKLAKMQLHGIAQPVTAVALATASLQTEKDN
In short: as §1

ERG = target: T4, ERG (Homo sapiens, UniProt P11308 1-479)
T4 sequence: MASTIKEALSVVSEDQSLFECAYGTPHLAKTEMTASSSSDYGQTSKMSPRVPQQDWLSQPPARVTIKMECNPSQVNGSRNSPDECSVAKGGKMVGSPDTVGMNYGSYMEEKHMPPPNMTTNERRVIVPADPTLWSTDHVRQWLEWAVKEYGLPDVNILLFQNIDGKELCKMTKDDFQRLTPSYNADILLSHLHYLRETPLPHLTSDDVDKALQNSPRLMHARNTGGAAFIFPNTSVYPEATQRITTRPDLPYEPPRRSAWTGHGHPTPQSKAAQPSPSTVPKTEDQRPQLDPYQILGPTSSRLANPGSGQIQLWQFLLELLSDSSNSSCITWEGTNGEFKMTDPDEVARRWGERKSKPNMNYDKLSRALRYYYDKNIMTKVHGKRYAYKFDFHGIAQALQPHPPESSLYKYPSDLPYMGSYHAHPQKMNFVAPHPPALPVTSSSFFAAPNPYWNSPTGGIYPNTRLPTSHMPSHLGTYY
In short: as §1

ELF1 = ELF1 (Homo sapiens, UniProt P32519 1-619)
In short: as §1

EHF = target: T5, EHF (Homo sapiens, UniProt Q9NZC4 1-300)
T5 sequence: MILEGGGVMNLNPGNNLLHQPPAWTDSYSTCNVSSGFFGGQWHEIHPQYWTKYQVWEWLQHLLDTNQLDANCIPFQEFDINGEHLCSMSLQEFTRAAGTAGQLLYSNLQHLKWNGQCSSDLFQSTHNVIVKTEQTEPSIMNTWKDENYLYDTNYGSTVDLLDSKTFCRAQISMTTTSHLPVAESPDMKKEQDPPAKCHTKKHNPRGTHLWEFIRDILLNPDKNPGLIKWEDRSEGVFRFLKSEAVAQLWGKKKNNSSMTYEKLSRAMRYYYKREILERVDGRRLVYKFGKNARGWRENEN
In short: as §1

SPI1 = SPI1 (Homo sapiens, UniProt P17947 1-270)
In short: as §1

SPIB = SPIB (Homo sapiens, UniProt Q01892 1-262)
In short: as §1

ELK3 = target: T6, ELK3 (Homo sapiens, UniProt P41970 1-407)
T6 sequence: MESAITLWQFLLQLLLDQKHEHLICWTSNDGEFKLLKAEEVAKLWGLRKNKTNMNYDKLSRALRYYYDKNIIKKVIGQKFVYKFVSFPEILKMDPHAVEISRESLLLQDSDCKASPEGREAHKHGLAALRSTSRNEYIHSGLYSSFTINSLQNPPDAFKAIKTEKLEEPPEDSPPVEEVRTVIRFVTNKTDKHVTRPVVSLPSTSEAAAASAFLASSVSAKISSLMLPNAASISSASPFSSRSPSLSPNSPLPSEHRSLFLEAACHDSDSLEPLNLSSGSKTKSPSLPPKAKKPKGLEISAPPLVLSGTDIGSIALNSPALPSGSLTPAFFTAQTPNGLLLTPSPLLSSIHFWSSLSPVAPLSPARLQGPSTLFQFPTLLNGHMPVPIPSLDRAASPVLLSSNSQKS
In short: as §1

Chain of SPIB (Q01892 whole entry): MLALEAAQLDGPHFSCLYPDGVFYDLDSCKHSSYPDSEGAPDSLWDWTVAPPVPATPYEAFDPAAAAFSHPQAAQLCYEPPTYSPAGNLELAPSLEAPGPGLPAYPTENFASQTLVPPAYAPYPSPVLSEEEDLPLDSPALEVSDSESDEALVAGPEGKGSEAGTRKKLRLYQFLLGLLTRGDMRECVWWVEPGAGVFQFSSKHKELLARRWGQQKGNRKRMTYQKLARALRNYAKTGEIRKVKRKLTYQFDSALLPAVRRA
Chain of ELF1 (P32519 whole entry): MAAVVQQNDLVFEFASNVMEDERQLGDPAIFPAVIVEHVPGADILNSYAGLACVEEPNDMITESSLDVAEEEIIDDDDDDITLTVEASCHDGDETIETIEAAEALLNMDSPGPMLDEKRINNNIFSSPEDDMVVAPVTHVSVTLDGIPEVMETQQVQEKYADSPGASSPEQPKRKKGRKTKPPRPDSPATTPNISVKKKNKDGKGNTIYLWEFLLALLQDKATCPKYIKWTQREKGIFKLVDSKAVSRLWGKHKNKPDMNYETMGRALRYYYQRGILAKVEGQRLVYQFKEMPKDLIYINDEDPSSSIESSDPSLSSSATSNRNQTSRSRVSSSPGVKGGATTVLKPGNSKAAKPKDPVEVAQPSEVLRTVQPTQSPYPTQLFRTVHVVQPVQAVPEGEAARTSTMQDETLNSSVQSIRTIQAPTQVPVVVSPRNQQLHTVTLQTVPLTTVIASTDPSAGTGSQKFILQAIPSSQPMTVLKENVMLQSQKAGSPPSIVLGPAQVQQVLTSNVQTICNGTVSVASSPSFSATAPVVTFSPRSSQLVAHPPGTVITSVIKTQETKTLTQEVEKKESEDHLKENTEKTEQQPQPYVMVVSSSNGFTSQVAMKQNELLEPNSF

CCTATC
binding signal (FLI1): 1.27 fold enrichment (6-mer frequency, TF over GST control) | binding signal (ELK1): 1.27 fold enrichment (6-mer frequency, TF over GST control) | binding signal (GABPA): 1.13 fold enrichment (6-mer frequency, TF over GST control) | binding signal (ERG): 1.15 fold enrichment (6-mer frequency, TF over GST control) | binding signal (ELF1): 1.15 fold enrichment (6-mer frequency, TF over GST control) | binding signal (EHF): 1.18 fold enrichment (6-mer frequency, TF over GST control) | binding signal (SPI1): 1.14 fold enrichment (6-mer frequency, TF over GST control) | binding signal (SPIB): 1.31 fold enrichment (6-mer frequency, TF over GST control) | binding signal (ELK3): 1.45 fold enrichment (6-mer frequency, TF over GST control)
